Measured values taken from PubChem BioAssay (Tox21).
Records with an inconclusive call do not appear. Where a call stands in place of a potency, no number is given. Values without a mark were called inactive. The source made the active and inactive calls. The call rests on the fitted dose curve; in most records, active means well fitted cell-killing curve with a large enough effect in the repeat runs (not every such curve was filed as active); inconclusive means weak or mixed curves, or effect the other way; inactive means no such curve, though single readings can be large or run the other way.

assay: qHTS assay to identify small molecule antagonists of the estrogen related receptor signaling pathway with the pleiotropic PPARgamma coactivator (PGC) from Tox21 10K library - cell viability counter screen (AID 1224840); details: PGC/ERR reporter cells viability, CellTiter-Fluor, 17.5 h; series mostly up to 92.4 µM; further: nearly all actives have a fitted effect of over 40% in size
Excerpt: National Center for Advancing Translational Sciences [NCATS]
NIH Chemical Genomics Center [NCGC]
U.S. Environmental Protection Agency [EPA]
National Institutes of Environmental Health Sciences [NIEHS]
National Toxicology Program [NTP]
U.S. Food and Drug Administration [FDA]
Estrogen related receptors (ERRs), the first orphan nuclear receptors discovered, play an important role in the control of cellular energy metabolism. ERRs are required for high-energy production in response to the environmental challenges. The pleiotropic PPARgamma coactivator (PGC) is a major partner of ERR and a key regulator in energy homeostasis. Together they have been implicated in the etiology of metabolic disorders such as Type 2 diabetes and metabolic syndrome. ERR-alpha was also identified as an adverse marker for breast cancer progression; ERR-alpha-positive tumors have a poor prognosis. To screen and to identify environmental compounds that perturb the ERR and PGC/ERR signaling pathways could provide valuable information for potential therapeutic or preventive measures in the treatment of metabolic disease. To differentiate true PGC/ERR antagonists or agonist from cytotoxic substances, the assay is multiplexed with cell viability assay.
Tox21 Assay Protocol Summary:
The PGC/ERR cells were dispensed at 2,000 cells/5 ul/well in 1536-well white plates using a Multidrop dispenser. After the assay plates were incubated at a 37 C/5% CO2 incubator for 6 hours, 23 nL of compounds dissolved in DMSO, positive and negative controls or DMSO only was transferred to the assay plate by a pin tool. The plates were incubated at 37 C for 17.5 hours. 1 ul/well of CellTiter-Fluor reagent was added into the assay plates using a Flying Reagent Dispenser. After 30-minute incubation at 37 C/5% CO2, the fluorescence intensity in the plates was measured using a ViewLux plate reader.
Potency means the concentration at half of the fitted maximal effect.

For `CCCc1c(OCCCOc2ccc(OCC(=O)O)cc2)ccc(C(C)=O)c1O`, which Potency is on record?
Its Potency is “inactive”.

For `CO[Si](C)(OC)OC`, which Potency is on record?
Its Potency is “inactive”.

With `COc1ccc([C@@H]2Sc3ccccc3NC(=O)[C@@H]2O)cc1` as the compound, how does the Potency read?
The Potency was “inactive”.

Which Potency does the source give for `CCOC(=O)c1ccccc1C` here?
Its Potency is “inactive”.

For `Cc1cc(OI)c(C(C)C)cc1-c1cc(C(C)C)c(OI)cc1C`, which Potency is on record?
The Potency was “inactive”.

For `O=c1[nH]c2ccc(S(=O)CCN3CCC(Cc4ccc(F)cc4)CC3)cc2o1` (stereo not given), which Potency is on record?
The Potency was “inactive”.

For `CCCOC(=O)c1ccc(C(=O)OCCC)nc1`, which Potency is on record?
The Potency was “inactive”.

Which Potency does the source give for `Cc1ccc(S)cc1` here?
The Potency was “inactive”.

Which Potency does the source give for `CCn1nc(C)c2c1C(=O)NCC(c1ccc(O)cc1)=N2` here?
The Potency was “inactive”.

For `O=C(O)C(Cc1cc(I)c(O)c(I)c1)c1ccccc1` (stereo not given), which Potency is on record?
The Potency was “inactive”.

With `O=C(O)c1ccc(CO)o1` as the compound, how does the Potency read?
The Potency was “inactive”.

Which Potency does the source give for `CC(=O)OCC(=O)[C@@]12OC(C)(C)O[C@@H]1C[C@H]1[C@@H]3C[C@H](F)C4=CC(=O)C=C[C@]4(C)[C@@]3(F)[C@@H](O)C[C@@]12C` here?
The Potency was “inactive”.

With `O=Cc1c(Cl)cccc1Cl` as the compound, how does the Potency read?
Its Potency is “inactive”.

With `O=C(O)c1snc(Cl)c1Cl` as the compound, how does the Potency read?
Its Potency is “inactive”.

Which Potency does the source give for `O=C(C(=O)c1ccccc1)c1ccccc1` here?
Its Potency is “inactive”.

With `CCC(C(=O)OCCOCCN(CC)CC)c1ccccc1` (stereo not given) as the compound, how does the Potency read?
Its Potency is “inactive”.

For `CC(C)(CCl)c1ccccc1`, which Potency is on record?
The Potency was “inactive”.

Which Potency does the source give for `CC(COc1ccc(C(C)(C)C)cc1)OS(=O)OCCCl` (stereo not given) here?
Its Potency is 0.614 µM (active).

With `CC(C)CCCCCCOC(=O)CCCCC(=O)OCCCCCCC(C)C` as the compound, how does the Potency read?
The Potency was “inactive”.

For `CC(N)CN` (stereo not given), which Potency is on record?
Its Potency is “inactive”.

For `CCC(C)(C)C1CCC(O)CC1` (stereo not given), which Potency is on record?
Its Potency is “inactive”.

For `CC(CCc1ccc2c(c1)OCO2)NN` (stereo not given), which Potency is on record?
The Potency was “inactive”.

For `O=C(CCCCCCC(=O)Nc1ccccc1)NO`, which Potency is on record?
Its Potency is “inactive”.

For `CN1C(=O)CC(C)(c2ccccc2)C1=O` (stereo not given), which Potency is on record?
Its Potency is “inactive”.

For `CC#N`, which Potency is on record?
The Potency was “inactive”.

With `CCCOC(=O)c1ccc(N)cc1` as the compound, how does the Potency read?
Its Potency is “inactive”.

Which Potency does the source give for `CO[C@H]1O[C@H](CO)[C@@H](O)[C@H](O)[C@H]1O` here?
Its Potency is “inactive”.

Which Potency does the source give for `CO[C@H]1C=CO[C@@]2(C)Oc3c(C)c(O)c4c(O)c(c5c(c4c3C2=O)=NC2(CCN(CC(C)C)CC2)N=5)NC(=O)/C(C)=C\C=C/[C@H](C)[C@H](O)[C@@H](C)[C@@H](O)[C@@H](C)[C@H](OC(C)=O)[C@@H]1C` here?
Its Potency is 53.3 µM (active).

Which Potency does the source give for `C(=C\c1ccccc1)/CN1CCN(C(c2ccccc2)c2ccccc2)CC1` here?
The Potency was “inactive”.

For `CC(C)OCC1CO1` (stereo not given), which Potency is on record?
The Potency was “inactive”.

With `CCn1cc(C(=O)O)c(=O)c2cc(F)c(N3CCNCC3)nc21` as the compound, how does the Potency read?
The Potency was “inactive”.

Which Potency does the source give for `CN(C)CCOC1=Cc2ccccc2Sc2ccc(Cl)cc21` here?
The Potency was “inactive”.

Which Potency does the source give for `C=CCOC(=O)/C=C\C(=O)OCC=C` here?
Its Potency is “inactive”.

With `COC(=O)Nc1nc2ccc(C(=O)c3cccs3)cc2[nH]1` as the compound, how does the Potency read?
Its Potency is “inactive”.

With `C=CCCCCCCCCCCCCCCCC` as the compound, how does the viability change, negative = cytotoxic read?
Its viability change, negative = cytotoxic is 2.55% [at 8.39 µM].

Which Potency does the source give for `CN1Cc2cc(C(=O)N3CCC(C4CCNCC4)CC3)ccc2N[C@@H](CC(=O)O)C1=O` here?
Its Potency is “inactive”.

For `Cc1nc2ccccc2s1`, which Potency is on record?
Its Potency is “inactive”.

For `C=CC(C)=CCC=C(C)C`, which Potency is on record?
Its Potency is “inactive”.

With `CCOC(=O)c1ccccc1OC` as the compound, how does the Potency read?
Its Potency is “inactive”.

Which Potency does the source give for `CC1=CC(O)CC(C)(C)C1` (stereo not given) here?
The Potency was “inactive”.
